From PubChem BioAssay AID1159580 (chemical genetic matrix, 2015)
“And” between values parts separate entries of the source, which are not always exact repeats. Identical values can stand only once. Hit rate of the full screen: of about 5,500 compounds, about 2,000 (36%) were called active. Another 18% or so got no clear call; they are omitted. Cut-off read from the data, not from the text of the source: active = normalized growth mostly below about 0.91 (no sharp cut-off); inconclusive = no clear call, values can overlap the other calls; inactive = mostly above about 0.92. The list shows a part of the results.

Assay: chemical genetic growth profiling, strain panel (AID 1159580);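 note: tested at 20 µM; growth read once vehicle control cultures reached saturation at 30 °C; 1 = growth at the plate median or of vehicle wells; lower values mean less growth of the strain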
Conditions: S. cerevisiae deletion strains, growth OD

Measured: normalized growth

CN(C)CC/C=C1/c2ccccc2COc2ccccc21
inactive: locus YAL021C, strain ccr4, stronger effect = lower value 0.99 | locus YAL026C, strain drs2, stronger effect = lower value 1.03 | locus YAL030W, strain snc1, stronger effect = lower value 1.02 | locus YBL061C, strain skt5, stronger effect = lower value 1.02 | locus YBR009C, strain hhf1, stronger effect = lower value 1.01 | locus YBR021W, strain FUR4, stronger effect = lower value 0.991 | locus YBR023C, strain chs3, stronger effect = lower value 1.03 | locus YBR171W, strain sec66, stronger effect = lower value 1.05 | locus YBR229C, strain ROT2, stronger effect = lower value 1 | locus YBR231C, strain swc5, stronger effect = lower value 1.04 | locus YBR279W, strain paf1, stronger effect = lower value 1.01 | locus YCL011C, strain gbp2, stronger effect = lower value 1.03 | locus YCL016C, strain dcc1, stronger effect = lower value 1.02 | locus YCL029C, strain bik1, stronger effect = lower value 1.02 | locus YCL069W, strain vba3, stronger effect = lower value 1.03 | locus YCR088W, strain abp1, stronger effect = lower value 1.03 | locus YDL005C, strain med2, stronger effect = lower value 1.05 | locus YDL035C, strain GPR1, stronger effect = lower value 1.03 | locus YDL040C, strain nat1, stronger effect = lower value 1.02 | locus YDL074C, strain BRE1, stronger effect = lower value 1.01 | locus YDL101C, strain DUN1, stronger effect = lower value 1.02 | locus YDL134C, strain PPH21, stronger effect = lower value 1.01 | locus YDL185W, strain tfp1, stronger effect = lower value 1.03 | locus YDL192W, strain arf1, stronger effect = lower value 1.03 | locus YDR001C, strain nth1, stronger effect = lower value 1.01 | locus YDR069C, strain doa4, stronger effect = lower value 1.02 | locus YDR101C, strain arx1, stronger effect = lower value 0.992 | locus YDR137W, strain rgp1, stronger effect = lower value 1.14 | locus YDR159W, strain sac3, stronger effect = lower value 1.05 | locus YDR162C, strain NBP2, stronger effect = lower value 1.02 | locus YDR195W, strain ref2 1.05 | locus YDR297W, strain sur2, stronger effect = lower value 1.03 | locus YDR318W, strain mcm21, stronger effect = lower value 1.02 | locus YDR334W, strain swr1, stronger effect = lower value 1.02 | locus YDR335W, strain msn5, stronger effect = lower value 1.02 | locus YDR388W, stronger effect = lower value 1.03 | locus YDR392W, strain spt3, stronger effect = lower value 0.987 | locus YDR502C, strain sam2, stronger effect = lower value 1.02 | locus YEL003W, strain gim4, stronger effect = lower value 1.03 | locus YEL037C, strain rad23, stronger effect = lower value 1.02 | locus YEL061C, strain CIN8 (second series), stronger effect = lower value 1.02 | locus YEL061C, strain CIN8, stronger effect = lower value 1.01 | locus YER015W, strain faa2, stronger effect = lower value 0.977 | locus YER016W, strain bim1, stronger effect = lower value 1.01 | locus YER110C, stronger effect = lower value 1.02 | locus YER111C, strain swi4, stronger effect = lower value 1.03 | locus YER155C, strain BEM2 (second series), stronger effect = lower value 1.01 | locus YER155C, strain BEM2, stronger effect = lower value 1.01 | locus YER167W, strain BCK2, stronger effect = lower value 1.01 | locus YFR010W, strain ubp6, stronger effect = lower value 1.02 | locus YGL078C, strain dbp3, stronger effect = lower value 1.01 | locus YGL086W, strain mad1, stronger effect = lower value 1 | locus YGL167C, strain pmr1, stronger effect = lower value 1.03 | locus YGL173C, strain kem1, stronger effect = lower value 1.03 | locus YGL227W, strain vid30, stronger effect = lower value 1.01 | locus YGL240W, strain doc1, stronger effect = lower value 1 | locus YGL248W, strain PDE1, stronger effect = lower value 1 | locus YGL253W, strain hxk2, stronger effect = lower value 1.02 | locus YGR078C, strain PAC10, stronger effect = lower value 1.01 | locus YGR135W, strain pre9, stronger effect = lower value 1.03 | locus YGR229C, strain SMI1, stronger effect = lower value 1.02 | locus YGR252W, strain gcn5, stronger effect = lower value 0.972 | locus YHR013C, strain ard1, stronger effect = lower value 0.983 | locus YHR027C, strain rpn1, stronger effect = lower value 0.983 | locus YHR030C, strain SLT2, stronger effect = lower value 1.02 and 1.03 | locus YHR079C, strain IRE1 (second series), stronger effect = lower value 1.03 | locus YHR079C, strain IRE1, stronger effect = lower value 1.06 | locus YHR094C, strain hxt1, stronger effect = lower value 1.01 | locus YHR129C, strain ARP1, stronger effect = lower value 1.01 | locus YHR142W, strain chs7, stronger effect = lower value 1.02 | locus YHR200W, strain rpn10, stronger effect = lower value 1.04 | locus YIL066C, strain RNR3, stronger effect = lower value 1.02 | locus YIL073C, strain SPO22, stronger effect = lower value 1.11 | locus YIL125W, strain kgd1, stronger effect = lower value 1.01 | locus YIR030C, strain dcg1, stronger effect = lower value 1.01 | locus YJL092W, strain hpr5, stronger effect = lower value 1.03 | locus YJL095W, strain BCK1 (second series), stronger effect = lower value 1.03 | locus YJL095W, strain BCK1, stronger effect = lower value 0.992 and 1.03 | locus YJL115W, strain asf1, stronger effect = lower value 1.03 | locus YJL129C, strain trk1, stronger effect = lower value 1.06 | locus YJL134W, strain LCB3, stronger effect = lower value 1.01 | locus YJL154C, strain vps35, stronger effect = lower value 1.02 | locus YJL164C, strain tpk1, stronger effect = lower value 1.02 | locus YJL166W, strain qcr8, stronger effect = lower value 1.01 | locus YJL168C, strain set2, stronger effect = lower value 1.01 | locus YJL187C, strain SWE1 (second series), stronger effect = lower value 1.01 | locus YJR043C, strain POL32, stronger effect = lower value 1.01 | locus YJR066W, strain TOR1, stronger effect = lower value 0.931 | locus YKL009W, strain mrt4, stronger effect = lower value 1.03
